Data published in PubChem BioAssay (NCATS).
Records with an inconclusive call do not appear. Calls come from the whole dose curve; as a rule, active = well fitted curve in either direction with a large enough effect (not every such curve was filed as active); inconclusive = small, poorly fitted or top-dose-only effect, or another doubt; inactive = flat fitted curve, though single readings scatter.

Experiment: Stat Signaling Pathway (AID 446);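 note: ME-180 cervical cancer cells given 40 pM IL-6 alongside compound; SIE-controlled beta-lactamase reporter measured as 460/530 nm FRET emission ratio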
Conditions: ME-180 (cervical carcinoma) SIE beta-lactamase reporter, IL-6 stimulated, 5 h; at 7.69 µM (top of the series) unless noted
Procedure, shortened: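 Compound effects on IL-6-induced STAT reporter activity were measured in ME-180 cells. After overnight culture, cells were co-treated with 40 pM IL-6 for 5 hrs before beta-lactamase substrate loading at room temperature.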
% is set by controls: 0 for no effect and ±100 for the full control effect.

activity, negative = inhibition, inactive:
N#CCCn1c(=O)c(-c2ccccc2)nc2cnc(Nc3ccccc3)nc21 -23.1%, COc1cccc(-c2nccc(NCc3cccnc3)n2)c1 -2.24%, CN(C)c1ncc2nc(-c3cccs3)c(=O)n(-c3ccccc3)c2n1 21.3%, COc1ccc(-c2nc3cnc(OC)nc3n(C)c2=O)cc1 15.6%, COCCn1c(=O)c(-c2cccs2)nc2cnc(OC)nc21 6.32%, COc1ccc(CNc2ccnc(-c3c(C)noc3C)n2)c(OC)c1 0.0565%, COc1cccc(Cn2c(=O)cnc3cnc(OCc4ccccc4)nc32)c1 -13.2%, Cc1cnc(CNc2ncnc3ccc(-c4ccc5c(c4)OCO5)cc23)cn1 -16.2%, CNc1nc(-c2c(C)noc2C)nc2ccccc12 -5.04%, N#Cc1cccc(-c2nccc(NCc3ccccc3)n2)c1 -6.24%, COc1ccccc1CNc1cc(-c2ccccc2C(F)(F)F)ncn1 9.59%, c1ccc(CNc2ncncc2-c2ccc3c(c2)OCO3)cc1 -0.121%, Cc1noc(C)c1-c1nc(Nc2ccc(F)cc2)c2ccccc2n1 4.28%, COc1ccc(CNc2ccnc(-c3ccccc3OC)n2)c(OC)c1 1.07%, O=c1c(CCc2ccccc2)nc2cnc(N3CCOCC3)nc2n1CCc1ccccc1 -4.94%, COc1cccc(Cn2c(=O)c(-c3cccs3)nc3cncnc32)c1 0.799%, O=c1c(-c2ccc(F)cc2)nc2cncnc2n1-c1ccccc1 -3.31%, COc1ccccc1-c1cncnc1NCc1cnc(C)cn1 4.26%, CN(C)Cc1ccccc1-c1nc(NC2CC2)c2ccccc2n1 7.64%, CN(Cc1ccco1)c1ncnc2ccc(-c3ccccc3C#N)cc12 14.4%, Cc1cnc(CNc2nc(-c3ccccc3C(F)(F)F)nc3ccccc23)cn1 -2.08%, CS(=O)(=O)Nc1cccc(-c2nccc(Nc3ccc(F)cc3)n2)c1 -20.3%, COc1cccc(-c2cc(NCc3ccccc3)ncn2)c1 -5.77%, c1ccc(CNc2ncncc2-c2cccnc2)cc1 -3.91%, N#Cc1cccc(-c2nccc(NCc3cccs3)n2)c1 -14.7%, Cc1ccccc1-c1cncnc1NCc1cccnc1 4.91%, COc1ccc(Oc2ncc3nc(-c4cn(C)c5ccccc45)c(=O)n(C)c3n2)cc1 1.51%, CN(C)c1ccc(-c2cncnc2N(C)Cc2ccco2)cc1 -5.82%, COc1ncc2nc(-c3cn(C)c4ccccc34)c(=O)n(CCC#N)c2n1 -7.24%
